An excerpt weighted towards active compounds, which were near 3.5% of everything screened.
TEAD-YAP inh: TEAD-YAP interaction inhibition; HEK-TIYL cells, TEAD-Gal4/YAP UAS-luciferase luminescence; inhibition, % at 9.12 µM; hit rate 1.4% among 640,000; AID 1259422; in the data active = inhibition above about 32%
GPR151 ag: activators of human GPR151. activation, % at 11.2 µM. hit rate 1% among 650,000. PathHunter beta-arrestin GPR151 cells, luminescence. Q8TDV0; in the data active = activation above about 4.9%
FBW7 act: activators of human E3 ligase FBW7; Q969H0; AlphaScreen FBW7–phospho-cyclin E peptide binding, activator screen; normalized activity (activation), % at 26.1 µM; hit rate 0.13% among 650,000; in the data active = normalized activity above about 1.9%;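 note: purified mutant Fbw7 with reduced substrate affinity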
MITF primary: inhibitors of human MITF. AlphaScreen MITF homodimerization, bead proximity signal. O75030. hit rate 0.91% among 650,000. inhibition, % at 2.6 µM; in the data active = inhibition above about 50%
GPR151 confirm: confirmation of human GPR151 activators; shares compounds with GPR151 ag; GPR151 PathHunter beta-arrestin cells, luminescence, 90 min; % of EA-reagent control over plate median; activation, % at 11.2 µM; 6,700 tested, under 10 active; AID 1508609;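 active = mean percent activation across replicates above the confirmation screen cutoff of 4.91%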
GPR119 ag: counter-screen for GPR151 activators: effect on human GPR119. shares compounds with GPR151 ag. GPR119 PathHunter beta-arrestin cells, luminescence, 90 min; 0 = compound-well median, 100 = enzyme-acceptor control. activation, % at 11.2 µM. hit rate 0.3% among 6,700;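 active = mean percent activation in the counterscreen above 29.09%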;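 note: counterscreen on off-target GPR119 to flag nonselective hits from the GPR151 activator screen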
Target sequence (Q8TDV5 whole entry, looked up): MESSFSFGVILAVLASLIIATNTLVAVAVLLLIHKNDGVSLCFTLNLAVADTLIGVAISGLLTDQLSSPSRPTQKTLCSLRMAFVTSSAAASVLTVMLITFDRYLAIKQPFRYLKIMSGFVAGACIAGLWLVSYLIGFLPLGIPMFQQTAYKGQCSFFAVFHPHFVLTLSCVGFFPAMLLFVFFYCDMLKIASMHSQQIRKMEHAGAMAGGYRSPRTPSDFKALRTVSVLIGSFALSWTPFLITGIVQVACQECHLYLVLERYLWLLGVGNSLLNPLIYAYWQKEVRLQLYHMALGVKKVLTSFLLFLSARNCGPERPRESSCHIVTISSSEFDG
A number is an active result; n = inactive; x = not tested or not shown; ! = not confirmed by another sample.

SMILES	TEAD-YAP inh	GPR151 ag	FBW7 act	MITF primary	GPR151 confirm	GPR119 ag
COc1ccc(Cl)cc1C(=O)NC1C2CC3CC(C2)CC1C3 (stereo not drawn)	n	5.0	n	n	n	n
CC(C)(C)NS(=O)(=O)c1cc(Br)cnc1N	n	n	n	n	x	x
COc1cc2c(cc1/C=C1/NC(=O)N(c3cccc(Cl)c3)C1=O)OCO2	n	8.5	n	n	n	n
COc1ccccc1OCC(=O)Nc1ccc(S(=O)(=O)NC(C)=O)cc1	n	16.5	n	n	n	n
N#CC1=C(SCc2ccc(Br)cc2)NC(=O)C(C#N)C12CCCCC2 (stereo not drawn)	n	n	n	n	x	x
COc1cccc(C2CC(=O)Nc3cc(C)c(C)cc32)c1OC (stereo not drawn)	n	n	n	n	x	x
CC(c1ccco1)N(C)Cc1ccc(C(=O)NC23CC4CC(CC(C4)C2)C3)c(=O)[nH]1 (stereo not drawn)	n	11	n	n	n	n
COc1cc2nc(NC(=O)c3ccc(F)cc3)sc2cc1OC	n	n	n	n	x	x
Nc1cc(-c2ccccc2)nn1Cc1cccc(Cl)c1	n	n	n	n	x	x
c1ccc(CNc2nc(NCc3cccnc3)nc3c2ncn3-c2ccsc2)cc1	n	n	n	n	x	x
CSCCC(NCCC(O)c1ccccc1)C(=O)O (stereo not drawn)	n	n	n	n	x	x
CCOC(=O)c1ccc(NC(=O)CSc2nc3cc(OC)ccc3cc2C#N)cc1	n	n	n	n	x	x
COc1ccc(CCNC(=O)CN(Cc2ccccc2)S(=O)(=O)c2ccc(C)cc2)cc1	n	n	n	n	x	x
O=C(CCC1CCCCC1)Nc1nn[nH]n1	n	7.7	n	n	n	n
CCOC(=O)CNC(=O)c1ccc(OC)c(I)c1	n	n	n	n	x	x
CCOC(=O)CC(=O)c1cc2ccc(N(CC)CC)cc2oc1=O	n	5.4	n	n	n	n
C/C(=N\NC(=O)Cn1nnc(-c2ccccc2)n1)c1nonc1C	n	16.5	n	n	n	n
O=C(CN1C(=O)C2C3C=CC(C3)C2C1=O)N1CCN(c2ccccc2)CC1 (stereo not drawn)	n	5.5	n	n	n	n
C=CCSc1nc2c(c(=O)[nH]1)C(c1ccc(C)o1)C1=C(CCCC1=O)N2 (stereo not drawn)	n	6.3	n	n	n	n
CCOc1cc(C(=O)Nc2c3c(nn2-c2ccccc2C)CS(=O)C3)cc(OCC)c1OCC (stereo not drawn)	n	n	n	n	x	x
CC(=O)/C=C/c1ccc(OC(F)F)cc1	n	6.0	n	n	n	n
CC(C)(C)c1[nH]nc2c1C(c1ccsc1)C(C#N)=C(N)O2 (stereo not drawn)	n	6.6	n	n	n	n
C=CCNC(=O)C(C)N(c1ccccc1)S(C)(=O)=O (stereo not drawn)	n	8.2	n	n	n	n
O=C(CCCn1cnc(-c2ccccc2)cc1=O)NCCc1csc(-c2ccccc2)n1	n	9.2	n	n	n	n
NS(=O)(=O)c1ccc(NC(=S)NC(=O)C(c2ccccc2)c2ccccc2)cc1	n	5.4	n	n	n	n
SMILES	TEAD-YAP inh	GPR151 ag	FBW7 act	MITF primary	GPR151 confirm	GPR119 ag
Cc1nn(-c2cccc(Cl)c2)c2c1C(c1ccccc1Cl)C(C#N)=C(N)O2 (stereo not drawn)	n	5.5	n	n	n	n
CCOC(=O)c1c(NC(=O)CSc2nnc(CNC(=O)c3cccc(F)c3)n2Cc2ccccc2)sc2c1CCC2	n	n	n	n	x	x
CC(C)(C)c1ccc(CSc2nc3ccc(NC(=O)c4ccc(C(C)(C)C)cc4)cc3s2)cc1	n	n	n	n	x	x
COc1ccc(OC)c(CN2CCN(S(=O)(=O)c3ccccc3)CC2)c1	n	n	n	n	x	x
c1cc(-c2ccc3cnc(Nc4ccc(-n5cnc(N6CCOCC6)n5)cc4)nc3c2)ccn1	n	n	n	n	x	x
O=C(COc1ccccc1)Nc1ccc2oc(-c3ccccc3)nc2c1	n	6.3	n	n	n	n
CCS(=O)(=O)NCCc1cc2c(C)ccc(C)c2[nH]c1=O	n	n	n	n	x	x
Cc1cc(C)n(-c2ccc(NC(=O)C3CCN(Cc4cnc(C)s4)CC3)cc2)n1	n	5.8!	n	n	n	n
CN1CCN(Cc2ccc(C#CCCO)cc2)CC1CCO (stereo not drawn)	n	5.0	n	n	n	n
CCCNC(=O)Cc1cccc2ccccc12	n	n	n	n	x	x
CCOC(=O)c1sc(=NC(=O)c2cccc3ccccc23)n(C)c1C	n	7.8	n	n	n	n
CCOC(=O)CCN1CCc2nc(-c3ccccn3)nc(N3CCCCC3)c2C1	n	n	n	n	x	x
COC(=O)c1c(NC(=O)c2ccc(C)cc2)sc2c1CCCCC2	n	n	n	n	x	x
O=C(CN1C(=O)CC(c2ccco2)Sc2ccccc21)Nc1ccc(F)cc1F (stereo not drawn)	n	7.5	n	n	n	n
COCCNc1c(-c2ccc(OC)c(O)c2)nc2cnccn12	n	n	n	n	x	x
O=C(Oc1ccc(I)cc1)c1ccc([N+](=O)[O-])cc1	n	6.1	n	n	n	n
CCOc1ccc(C(=O)NC(=S)Nc2cccnc2)cc1Cl	n	7.1	n	n	n	n
COc1ccc(Cl)cc1C(=O)Nc1ccc(Nc2cc(-n3cccn3)ncn2)cc1	n	n	n	n	x	x
O=C(CS(=O)(=O)c1ccccc1)Nc1nc(-c2ccc(F)cc2)cs1	n	9.7	n	n	n	n
CNS(=O)(=O)c1ccccc1Nc1cc(NC(=O)Cc2ccc(OC)cc2)ncc1C(F)(F)F	93	11	n	n	n	n
Cc1ccc(CN2CCC3(CC2)CC3C(=O)NCCc2ccccn2)o1 (stereo not drawn)	n	n	n	n	x	x
NC(=O)c1ccccc1NC(=O)CCn1c(=S)oc2ccccc21	n	7.8	n	n	n	n
Cc1cc(C)nc(NS(=O)(=O)c2ccc(NC(=O)c3sc4nc(-c5cccs5)cc(C(F)(F)F)c4c3N)cc2)n1	n	n	n	n	x	x
COc1ccccc1CNC(=O)CCc1cn(C)c2ccccc12	n	5.9	n	n	n	n
CCN1C(=O)[C@H]2[C@H]3[C@H](O)[C@H](O)C/C(=N\NC(=O)OCc4ccccc4)[C@@H]3CC[C@H]2C1=O	x	5.0	n	n	n	n
SMILES	TEAD-YAP inh	GPR151 ag	FBW7 act	MITF primary	GPR151 confirm	GPR119 ag
O=C(Cn1cc(/C=N/N2C(=O)c3ccccc3C2=O)c2ccccc21)Nc1ccc(F)cc1	n	5.6	n	n	n	n
O=C(CCN1C(=O)c2cccc3cccc(c23)C1=O)N1CCN(C/C=C\c2ccccc2)CC1	n	n	n	n	x	x
CCCOc1ccc(NC(=O)CC2C(=O)N(c3ccc(Cl)cc3)C(=S)N2Cc2ccncc2)cc1 (stereo not drawn)	n	6.3	n	n	n	n
COCC(=O)NC1CCN(C(=S)Nc2ccc(Cl)cc2)CC1	n	7.4	n	n	n	n
COC(=O)c1ccc(/C=N/NC(=O)c2[nH]nc3c2CCc2ccccc2-3)cc1	n	n	n	n	x	x
COc1ccc2c(c1)nc(SCC(=O)c1ccco1)n2C	n	n	n	n	x	x
O=C(Cc1csc(-n2cccc2)n1)N1CCN(c2ccccn2)CC1	n	5.5	n	n	n	n
Cc1ccc(-n2c(C)cc(/C=C3\SC(=Nc4ccccc4)N(C4CCCC4)C3=O)c2C)cc1	n	n	n	n	x	x

Assay outcomes deposited in PubChem BioAssay by The Scripps Research Institute Molecular Screening Center.
